From PubChem BioAssay (EPA / NIEHS) come the findings set out here.

Active and inactive are the calls of the source. The calls were made as follows: active = hit-call score of the fitted dose curve at least 0.9, where 1 is the maximum; inactive = score below 0.9.

The first experiment in a line: CCTE_Shafer_MEA_dev_burst_duration_mean: CCTE's Neural Network Formation Assay for Mean Burst Duration, Shafer Lab (AID 2284045).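 As to AC50: curve fitted for loss meaning shorter burst duration than DMSO.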 A digest of the protocol: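 Primary rat cortical neurons on 48-well 16-electrode MEA plates, exposed from day 0 with renewal at DIV 5 and 9; spontaneous activity recorded on days 5, 7, 9, 12. Well-mean burst duration across bursting electrodes, collapsed as trapezoidal AUC; DMSO baseline.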
As to `CC1(C)[C@H](C=C(Cl)Cl)[C@@H]1C(=O)O[C@@H](C#N)c1cccc(Oc2ccccc2)c1`, the call was inactive.
For `[CH3][Hg][Cl]`, the AC50 (usually the concentration giving half of the maximal activity seen) was 0.26 µM (active).
Turning to `c1ccc2c(c1)cc1ccc3cccc4ccc2c1c34`, the compound was called inactive.

A short description of the next experiment: CCTE_Shafer_MEA_dev_interburst_interval_mean: CCTE's Neural Network Formation Assay for Mean Interburst Interval, Shafer Lab (AID 2284046).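 Also: well-mean interburst interval of bursting electrodes as AUC over four recording days; curve fitted for decrease in interburst interval relative to DMSO.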 The procedure, abridged:
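Developing rat cortical networks on 48-well MEAs receive compound from the day of plating. Burst intervals from each active electrode are averaged per well, and AUC over the recording days is fitted in the negative direction against DMSO.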
Take `CC1(C)[C@H](C=C(Cl)Cl)[C@@H]1C(=O)O[C@@H](C#N)c1cccc(Oc2ccccc2)c1`: the outcome was inactive.
On to `[CH3][Hg][Cl]`, for which the AC50 was 0.34 µM (active).
For `c1ccc2c(c1)cc1ccc3cccc4ccc2c1c34`, the result was inactive.

A short description of a further experiment: CCTE_Shafer_MEA_dev_inter_network_spike_interval_mean: CCTE's Neural Network Formation Assay for Mean Inter-network Spike Interval, Shafer Lab (AID 2284047).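 As to AC50: potency for a decrease in mean inter-network spike interval below DMSO.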 The procedure, abridged: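 Rat cortical cultures, 1.5 x 10^5 cells/well on 48-well MEA plates; continuous exposure days 0–12, medium and compound refreshed DIV 5, 9. Mean time between consecutive network-spike peaks; AUC across DIV 5/7/9/12; DMSO baseline, negative fitting direction.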
`CC1(C)[C@H](C=C(Cl)Cl)[C@@H]1C(=O)O[C@@H](C#N)c1cccc(Oc2ccccc2)c1`: the call was inactive.
Take `[CH3][Hg][Cl]`: the AC50 was 0.0057 µM (active).
Regarding `c1ccc2c(c1)cc1ccc3cccc4ccc2c1c34`, the outcome was inactive.

A further experiment can be described thus: CCTE_Shafer_MEA_dev_network_spike_number: CCTE's Neural Network Formation Assay for Number of Network Spikes, Shafer Lab (AID 2284048).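 Also: synchronized bursts across electrodes counted on days 5 7 9 12 and integrated as AUC.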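 As to AC50: fit as a loss of signal meaning fewer network spikes than DMSO.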 The procedure, abridged: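 Primary rat cortical neurons on PEI/laminin 48-well MEA plates, dosed from plating day 0 for 12 days, renewed at DIV 5 and 9. Network spike counts recorded DIV 5, 7, 9, 12, collapsed as trapezoidal AUC; DMSO baseline.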
`CC1(C)[C@H](C=C(Cl)Cl)[C@@H]1C(=O)O[C@@H](C#N)c1cccc(Oc2ccccc2)c1`: the half-maximal activity concentration (AC50) was 4.81 µM (active).
On the same count and under the same terms, the figure for `[CH3][Hg][Cl]` is 0.0867 µM (active).
`c1ccc2c(c1)cc1ccc3cccc4ccc2c1c34`: the outcome was inactive.
